Data published in PubChem BioAssay (NCATS).
Records with an inconclusive call do not appear. Entries that show only a call come without a potency. Values without a mark were called inactive. Activity calls are given as the source filed them. Calls come from the whole dose curve; as a rule, active = well fitted cell-killing curve with a large enough effect; inconclusive = small, poorly fitted or top-dose-only effect, or effect the other way; inactive = no such curve, though single readings can be large or run the other way.

Experiments:
[1] = Viability qHTS for spleen associated tyrosine kinase inhibitor (SYKi) naive MV4-11 cells (AID 1963823); note: nearly all actives have a fitted effect of over 40% in size
In short: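 SYKi-naive MV4-11 AML cells, 500 per well, were exposed to library compounds for 72 hr at 37 C, 5% CO2. Viability was then read by CellTiter-Glo luminescence after 10 min at room temperature.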

[2] = Viability qHTS for spleen associated tyrosine kinase inhibitor (SYKi) drug resistant MV4-11 cells (AID 1963824); note: nearly all actives have a fitted effect of over 35% in size
In short: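 SYK-inhibitor-resistant MV4-11 AML cells were seeded at 500 per well onto compound and cultured 72 hours (37 °C, 5% CO2). CellTiter-Glo was then added, and after 10 min at room temperature, luminescence gave viability.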
Potency is the fitted concentration of half-maximal effect.

| Structure (SMILES) | Potency [1] | Potency [2] | viability (% of control) [1] | viability, % of control [2] |
| --- | --- | --- | --- | --- |
| Cc1cn(C2C[C@H](O)[C@@H](CO)O2)c(=O)[nH]c1=O (stereo partly specified) | inactive | inactive | – | – |
| CNC1(C)C2CCC(C2)C1(C)C (stereo unspecified) | inactive | inactive | – | – |
| COC(=O)C1=CO[C@@H](O[C@@H]2O[C@H](CO)[C@@H](O)[C@H](O)[C@H]2O)[C@@H]2C(C)CC(=O)[C@]12O (stereo partly specified) | inactive | inactive | – | – |
| C=CC(=O)N1CCCC(n2nc(-c3ccc(Oc4ccccc4)cc3)c3c(N)ncnc32)C1 (stereo unspecified) | 0.58 µM (active) | 1.16 µM (active) | – | – |
| O=C1OCc2cc3cccc(O[C@@H]4O[C@H](CO)[C@@H](O)[C@H](O)[C@H]4O)c3c(O)c21 | inactive | inactive | – | – |
| CCC[C@@H](NC(=O)N1C(=O)C(CC)(CC)[C@@H]1Oc1ccc(C(=O)N2CCN(C)CC2)cc1)c1ccc2c(c1)OCO2 | 18.4 µM (active) | 20.6 µM (active) | – | – |
| COc1cnc(-n2cnc(C)n2)c2[nH]cc(C(=O)C(=O)N3CCN(C(=O)c4ccccc4)CC3)c12 | inactive | inactive | – | – |
| COC(=O)N[C@H](C(=O)N1CCC[C@H]1c1ncc(-c2ccc(-c3ccc(-c4cnc([C@@H]5CCCN5C(=O)[C@@H](NC(=O)OC)C(C)C)[nH]4)cc3)cc2)[nH]1)C(C)C | 18.6 µM (active) | 16.6 µM (active) | – | – |
| COc1cc(O)cc(C)c1C(=O)OC1C(CO)OC(OC2C(O)C(O)C(O)C(O)C2O)C(O)C1O (stereo unspecified) | inactive | inactive | – | – |
| COC(=O)CC1(O)C(=O)Nc2ccccc21 (stereo unspecified) | inactive | inactive | – | – |
| C=C1[C@@H](C2=CC(=O)OC2)CC[C@@]2(O)[C@@H]1CC1[C@H]2CC[C@@H]2C[C@@H](O[C@H]3O[C@@H](C)[C@@H](O[C@@H]4O[C@H](CO[C@@H]5O[C@H](CO)[C@@H](O)[C@H](O)[C@H]5O)[C@@H](O)[C@H](O)[C@H]4O)[C@H](OC)[C@H]3O)CC[C@]12C (stereo partly specified) | 2.19 µM (active) | 1.55 µM (active) | – | – |
| CC1(C)CC2C(O)C3=C(CC(C)(O)C2C1)C(=O)OC3O (stereo unspecified) | inactive | inactive | – | – |
| Cc1nc(Nc2ccc(F)cc2)nc(N2CCc3ccccc3C2C)c1C (stereo unspecified) | 20.6 µM (active) | 14.6 µM (active) | – | – |
| CC1=CC2=C(C)C(=O)[C@](C)(O)[C@H](O)C2=CO1 | inactive | inactive | – | – |
| CC1=C2C=C(CO)C(CO)CCC2(C)CCC1=O (stereo unspecified) | inactive | inactive | – | – |
| COc1cc2ncnc(N3CCC(Oc4cnc5ccccc5n4)C3)c2cc1OC (stereo unspecified) | 0.58 µM (active) | 0.411 µM (active) | – | – |
| CC1CCC23COC(=O)C2=CC(O)CC3C1(C)CCC1=CC(=O)OC1O (stereo unspecified) | inactive | inactive | – | – |
| O=C(NNc1nc2cc(F)ccc2n2cccc12)c1cnccn1 | 0.82 µM (active) | 0.731 µM (active) | – | – |
| COc1cc2nc(N3CCCC3)nc(NCCCCCN3CCCC3)c2cc1OC | 1.3 µM (active) | 2.59 µM (active) | – | – |
| COc1cc(/C=C/C(=O)OC[C@H]2O[C@@](CO)(O[C@H]3O[C@H](CO)[C@@H](O)[C@H](O)[C@H]3O)[C@@H](OC(=O)/C=C/c3ccc(O)c(OC)c3)[C@@H]2O)ccc1O | inactive | inactive | – | – |

| Structure (SMILES) | Potency [1] | Potency [2] | viability (% of control) [1] | viability, % of control [2] |
| --- | --- | --- | --- | --- |
| CC(C)=CCC[C@](C)(O)[C@H]1CC[C@]2(C)[C@@H]1[C@H](O)CC1[C@@]3(C)CC[C@H](O)C(C)(C)C3[C@@H](O[C@@H]3O[C@H](CO)[C@@H](O)[C@H](O)[C@H]3O[C@@H]3OC[C@@H](O)[C@H](O)[C@H]3O)C[C@]12C (stereo partly specified) | inactive | inactive | – | – |
| COC1=CC(=O)C[C@@H](C)[C@]12Oc1cc(OC)cc(OC)c1C2=O | inactive | inactive | – | – |
| CC1=C2C(=O)C=C(CO[C@@H]3O[C@H](CO)[C@@H](O)[C@H](O)[C@H]3O)[C@@H]2[C@H]2OC(=O)[C@H](C)[C@@H]2[C@@H](O)C1 | inactive | inactive | – | – |
| C[C@H](CCC(=O)O)[C@H]1CC[C@H]2[C@@H]3C[C@H](O)[C@@H]4C[C@H](O)CC[C@]4(C)[C@H]3CC[C@]12C | inactive | inactive | – | – |
| CSc1nc(N)cc(Oc2ccc(-c3nc(Nc4cccc(C(F)(F)F)c4)n[nH]3)cc2)n1 | 1.16 µM (active) | 1.03 µM (active) | – | – |
| C=C1C(=O)OC2/C=C(\CO)CC/C=C(\C=O)C(O)C(OC(=O)C(C)CC)C12 (stereo unspecified) | 2.02 µM (active) | 2.86 µM (active) | – | – |
| COc1cc(O)c2c(c1)C1=CC(O)C(O)CC1(C)OC2=O (stereo unspecified) | inactive | inactive | – | – |
| C=C1CC[C@@H]2[C@@](C)(CO[C@@H]3O[C@H](CO)C(O)[C@H](O)C3O)[C@H](O)CC[C@@]2(C)[C@@H]1CC/C(C)=C/CO (stereo partly specified) | – | – | 93.2% [at 9.25 µM] | 101% [at 9.25 µM] |
| C=C1C(=O)OC2C1CCC1(C)C(O)CC=C(C)C21 (stereo unspecified) | 10.3 µM (active) | 4.61 µM (active) | – | – |
| C=CC(=O)N1CCN(C(=O)CNc2cc(I)c(Cl)cc2O)CC1 | 7.31 µM (active) | 6.51 µM (active) | – | – |
| C/C(=C\CCC(C)C1=CCC2(C)OC3=C(CC12)C(=O)C(O)CC3)CO (stereo unspecified) | inactive | inactive | – | – |
| C=C[C@]1(C)C[C@H](O)[C@@H]2[C@H](OC(=O)[C@@H]2C)C1/C(C)=C/O[C@@H]1O[C@H](CO)[C@@H](O)[C@H](O)[C@H]1O (stereo partly specified) | inactive | inactive | – | – |
| CC1=C(C(=O)Nc2cc(Cl)ccc2Cl)C(c2ccco2)C2=C(CCCC2=O)N1 (stereo unspecified) | 14.6 µM (active) | 16.4 µM (active) | – | – |
| COc1cc(NC(=O)c2cc(C3CC3)on2)c(OC)cc1Cl | inactive | inactive | – | – |
| O=C(O)/C=C/c1ccc(O)c(O[C@@H]2O[C@H](CO)[C@@H](O)[C@H](O)[C@H]2O)c1 | inactive | inactive | – | – |
| C/C=C/C=C/C(O)=C1\C(O)=C(C)C(=O)[C@@]2(C)OC(=O)[C@@](C)(NC(=O)/C=C/C(=O)O)[C@@H]12 | inactive | inactive | – | – |
| COc1cc(C(O)C(CO)Oc2ccc(CCCO[C@@H]3O[C@@H](C)[C@H](O)[C@@H](O)[C@H]3O)cc2OC)ccc1O (stereo partly specified) | inactive | inactive | – | – |
| NS(=O)(=O)c1ccc(S(=O)(=O)Nc2cccc3c(Cl)c[nH]c23)cc1 | 0.235 µM (active) | 0.332 µM (active) | – | – |
| CSC(=O)OCC1=C[C@@H]2OC(=O)C3=CO[C@@H](O[C@@H]4O[C@H](CO)[C@@H](O)[C@H](O)[C@H]4O)[C@H]1[C@@H]32 | inactive | inactive | – | – |
| CC1=CC(=O)C[C@H]2[C@@H]1CC[C@@H](C)[C@]21CO[C@H](c2ccoc2)C1=O | inactive | inactive | – | – |

| Structure (SMILES) | Potency [1] | Potency [2] | viability (% of control) [1] | viability, % of control [2] |
| --- | --- | --- | --- | --- |
| CC(CN1c2ccccc2Sc2ccccc21)N(C)C (stereo unspecified) | inactive | inactive | – | – |
| C=C1CCC2C(C)(CO[C@@H]3O[C@H](CO)[C@@H](O)[C@H](O)[C@H]3O)C(O)CCC2(C)C1C(=O)CC1=CCOC1=O (stereo partly specified) | inactive | inactive | – | – |
| COC(=O)C1=COC(OC2OC(CO)C(O)C(O)C2O)C2C1C=CC2(O)CO (stereo unspecified) | inactive | inactive | – | – |
| O=C(Nc1cccc(C(F)(F)F)c1)c1ccccc1NCc1ccncc1 | 8.2 µM (active) | 9.2 µM (active) | – | – |
| CN1CCN(Cc2ccc(-c3cnc4[nH]cc(-c5ccc6[nH]ccc6c5)c4c3)cc2)CC1 | 0.082 µM (active) | 0.146 µM (active) | – | – |
| CC(C)(CC(=O)N1CCCC1)NCC(=O)N1C[C@@H](F)C[C@H]1C#N | inactive | inactive | – | – |
| COc1ccc(/C=C/C(=O)O[C@@H]2[C@@H](OC(C)=O)[C@@H](OC(C)=O)[C@H](O[C@H]3[C@@H]4C=CO[C@@H](O[C@@H]5O[C@H](CO)[C@@H](O)[C@H](O)[C@H]5O)[C@@H]4[C@@]4(CO)O[C@@H]34)O[C@H]2C)cc1 | inactive | inactive | – | – |
| [N-]=[N+]=N[C@]1(CO)O[C@@H](n2ccc(=O)[nH]c2=O)[C@@H](O)[C@@H]1O | inactive | inactive | – | – |
| CC1=CC2=C(C)C(=O)C(C)(O)C(O)C2CO1 (stereo unspecified) | inactive | inactive | – | – |
| COCc1c(Cl)ccc2c1CC[C@H]2c1ncc[nH]1 | inactive | inactive | – | – |
| CC(/C=C/C1(O)C2(C)COC1(C)CC(=O)C2)O[C@@H]1O[C@H](CO)[C@@H](O)[C@H](O)[C@H]1O (stereo partly specified) | inactive | inactive | – | – |
| C[C@@H]1O[C@@H](O[C@H]2[C@H](O[C@H]3[C@H](O[C@H]4CC[C@@]5(CO)C(CC[C@]6(C)C5CC=C5C7CC(C)(C)C[C@@H](O)[C@]7(C)CC[C@]56C)C4(C)C)O[C@H](C(=O)O)[C@@H](O)[C@@H]3O)OC[C@@H](O)[C@@H]2O)[C@H](O)[C@H](O)[C@H]1O (stereo partly specified) | – | – | 63.5% [at 9.25 µM] | 70% [at 9.25 µM] |
| CC1(C)CCCC2(C)c3c4c(c(=O)oc(=O)c3=CCC12)=CCC1C(C)(C)CCCC41C (stereo unspecified) | inactive | inactive | – | – |
| OCC(CO[C@@H]1O[C@H](CO)[C@@H](O)[C@H](O)[C@H]1O)c1ccc2c(c1)OCO2 (stereo partly specified) | inactive | inactive | – | – |
| N=C(N)c1ccc2nc(-c3cc(CC(=O)NC(CC(=O)O)C(=O)O)cc(-c4cc(S(N)(=O)=O)ccc4O)c3O)[nH]c2c1 (stereo unspecified) | inactive | inactive | – | – |
| CC1CC(O)C2(OC1=O)OC1C(O)C3C4CCC5CC(OC6OC(CO)C(O)C(O)C6OC6OC(C)C(O)C(O)C6O)CCC5(C)C4CCC3(C)C1C2C (stereo unspecified) | inactive | inactive | – | – |
| O=C(NC(NC(=S)Nc1ccc(F)c([N+](=O)[O-])c1)C(Cl)(Cl)Cl)C(c1ccccc1)c1ccccc1 (stereo unspecified) | 3.26 µM (active) | 3.26 µM (active) | – | – |
| CCC/C=C/C(=O)O[C@H]1CC(C)(C)CC2[C@]13[C@H](O)O[C@@]21CCC2[C@@]4(C)CC[C@H](O[C@@H]5O[C@H](C(=O)O)[C@@H](O)[C@H](O[C@@H]6O[C@H](CO)[C@H](O)[C@H](O)[C@H]6O[C@@H]6O[C@@H](C)[C@H](O)[C@@H](O)[C@H]6O[C@@H]6OC[C@](O)(CO)[C@H]6O)[C@H]5O[C@@H]5O[C@H](CO)[C@H](O)[C@H](O)[C@H]5O)C(C)(C)C4CC[C@@]2(C)[C@]1(C)C[C@H]3OC(C)=O (stereo partly specified) | – | – | 57.2% [at 9.25 µM] | 66.3% [at 9.25 µM] |
